# Results filed as inconclusive are left out. A call without a number means that no potency is given here. Activity calls are given as the source filed them. Calls follow the shape of the dose curve; as a rule, active = well fitted curve in the direction sought with a large enough effect; inconclusive = small, poorly fitted or top-dose-only effect, or another doubt; inactive = no such curve, though single readings can be large; an effect the other way counts as inactive or inconclusive.
# How the values were obtained:
# [1] = system: Zika virus NS2B-NS3 protease (unlinked complex); experiment: Confirmatory screen GU AMC qHTS for Zika virus inhibitors (AID 1347153); also: nearly all actives have a fitted effect of over 70% in size
# Summary of the method: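 Noncovalent NS2B hydrophilic domain/NS3 protease complex (25 nM) in 10 mM Tris-HCl pH 8.0, 0.01% Tween 20 was preincubated 15 min at room temperature with compounds. Then 10 µM AMC substrate (Km 18.3 µM) was added; fluorescence was read over 15 min and fitted to a 4-parameter Hill equation.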
# [2] = Confirmatory screen NINDS Rhodamine qHTS for Zika virus inhibitors (AID 1347161); also: nearly all actives have a fitted effect of over 60% in size; also: potency is read from the fitted curve at half-maximal effect
# Summary of the method: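 qHTS dose-response: 25 nM linked protease, pH 8.0 Tris/Tween buffer, cpd titration, 15 min RT preinc, 1.5 microM Rhod110 peptide, 15 min reaction (~15% conversion), Ex480/Em540; 4-parameter Hill fit.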
# [3] = Vero cells viability qHTS for Zika virus inhibitors (AID 1347167)
# Summary of the method: (§1)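 Cells seeded at 2.5 x 10^5 cells/mL in DMEM with 4% FBS and attached overnight at 37 degrees C, then exposed to compound for 24 to 48 hours. Viability read as ATP content by CellTiter Glo luminescence.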
# [4] = HepG2 cells viability qHTS for Zika virus inhibitors (AID 1347168)
# Summary of the method: as §1
# [5] = system: Zika virus NS2B-NS3 protease; experiment: Primary screen GU AMC qHTS for Zika virus inhibitors (AID 1347154); also: nearly all actives have a fitted effect of over 70% in size; also: potency is read from the fitted curve at half-maximal effect
# Summary of the method: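 Unlinked Zika NS2B hydrophilic domain–NS3 protease complex at 25 nM in 10 mM Tris-HCl pH 8.0, 0.01% Tween 20, with an AMC peptide substrate. Fluorescence change (340/450 nm) over 15 min at room temperature, normalized to controls, fitted to 4-parameter Hill.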
# [6] = system: Zika virus NS2B-NS3 protease (unlinked complex); experiment: Primary screen GU Rhodamine qHTS for Zika virus inhibitors: Unlinked NS2B-NS3 protease assay (AID 1347159); also: nearly all actives have a fitted effect of over 60% in size
# Summary of the method: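 Noncovalent NS2B hydrophilic domain–NS3 protease domain complex (25 nM) preincubated 15 min at room temperature with compounds (up to 114 microM) in 10 mM Tris-HCl pH 8.0, 0.01% Tween 20; 1.5 microM Rhodamine110 substrate added, fluorescence change over 15 min fitted to Hill equation.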
# [7] = system: Zika virus NS2B-NS3 protease (linked construct); experiment: Primary screen NINDS Rhodamine qHTS for Zika virus inhibitors (AID 1347160); details: outcome: dose series up to 57.1 µM; also: nearly all actives have a fitted effect of over 55% in size
# Summary of the method: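 Purified linked NS2B-NS3 protease (NS2B hydrophilic domain joined to NS3 protease by flexible linker), 25 nM in 10 mM Tris-HCl pH 8.0, 0.01% Tween 20. Compounds titrated, 15 min preincubation at room temperature; 1.5 microM Rhodamine110 substrate, FITC fluorescence change over 15 min.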
# [8] = Confirmatory screen GU Rhodamine qHTS for Zika virus inhibitors qHTS (AID 1347157); details: purified enzyme assay, Rhodamine110 substrate fluorescence, 15 min; also: potency is read from the fitted curve at half-maximal effect; nearly all actives have a fitted effect of over 70% in size
# Summary of the method: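 Noncovalent NS2B hydrophilic domain/NS3 protease complex (25 nM final) in 10 mM Tris-HCl pH 8.0, 0.01% Tween 20, preincubated 15 min with compounds (up to 114 microM), then 1.5 microM Rhodamine110 substrate. Fluorescence change over 15 min fitted to 4-parameter Hill.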
# [9] = Tertiary RLuc qRT-PCR qHTS assay for Zika virus inhibitors (AID 1347169); also: top concentration of the series differs between compounds; nearly all actives have a fitted effect of over 55% in size
# Summary of the method: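 Orthogonal cell-based infection assay using recombinant ZIKV-RLuc (Cambodian) in Vero cells; compound added prior to virus at MOI 1-2. Incubation lasts 48-72 hrs at 37 degrees C before live-cell Renilla substrate is added and luminescence measured.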
# [10] = molecular target: Lysine-specific demethylase 5B (Homo sapiens) (UniProt Q9UGL1); experiment: Optimization screen for KDM5B Histone Demethylases FDH coupled qHTS against the LOPAC library (AID 1347166)
# Summary of the method: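 KDM5BDeltaAP (200nM final) preincubated 10 min with compound, then 12.5uM H3K4Me3, 25uM a-ketoglutarate, ascorbate, Fe(II), NAD+ and FDH added; 50mM HEPES pH 7.5, 0.01% Tween-20. NADH fluorescence (340/450 nm) change over 30 min, room temperature.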
# [11] = OV-KATE Cancer Cell Toxicity qHTS against the NCATS CANVASS Library (AID 1347345)
# Summary of the method: (§2)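 Bortezomib titration and single-dose wells served as plate controls. Test compounds, 11 points, acted on 1000 cells/well for 72 h at 37 degrees C; CellTiter-Glo luminescence quantified remaining viable cells.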
# [12] = HPAF-II Cancer Cell Toxicity qHTS against the NCATS CANVASS Library (AID 1347346); also: nearly all actives have a fitted effect of over 55% in size
# Summary of the method: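 Luminescence from CellTiter-Glo, added after 72 h compound exposure and a 15 min room-temperature incubation, served as the viability readout. HPAF-II cells (1000/well) received an 11-point concentration series.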
# [13] = UWB1.289 Cancer Cell Toxicity qHTS against the NCATS CANVASS Library (AID 1347347); also: nearly all actives have a fitted effect of over 60% in size
# Summary of the method: as §2
# [14] = OV-SAHO Cancer Cell Toxicity qHTS against the NCATS CANVASS Library (AID 1347348); also: nearly all actives have a fitted effect of over 55% in size
# Summary of the method: as §2
# [15] = Panc-1005 Cancer Cell Toxicity qHTS against the NCATS CANVASS Library (AID 1347349); also: nearly all actives have a fitted effect of over 60% in size
# Summary of the method: as §2
# [16] = SW1088 Cancer Cell Toxicity qHTS against the NCATS CANVASS Library (AID 1347350); also: nearly all actives have a fitted effect of over 75% in size
# Summary of the method: as §2
# [17] = U-118MG Cancer Cell Toxicity qHTS against the NCATS CANVASS Library (AID 1347351)
# Summary of the method: as §2
# [18] = COV-362 Cancer Cell Toxicity qHTS against the NCATS CANVASS Library (AID 1347352)
# Summary of the method: (§3)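 Luminescent ATP read-out (CellTiter-Glo, 15min at room temperature) measures survival after cells face an 11-point compound series for 72 hours at 37 degrees C/5% CO2.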
# [19] = A2780 Cisplatin Sensitive Ovarian Cancer Cell Toxicity qHTS against the NCATS CANVASS Library (AID 1347353); details: A2780 ovarian cancer viability, ATPLite luminescence, 72 h; at 46.1 µM (top of the series); also: nearly all actives have a fitted effect of over 60% in size
# Summary of the method: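 Luminescent ATP content (ATPLite, 10 min at room temperature) served as the read-out after cells had been exposed to compounds for 72 hours at 37 °C. Dosing followed an 11-point concentration series.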
# [20] = UWB1.289-WTBRCA1 Cancer Cell Toxicity qHTS against the NCATS CANVASS Library (AID 1347354); details: UWB1.289-WTBRCA1 viability, CellTiter-Glo luminescence, 72 h; at 38.3 µM (top of the series)
# Summary of the method: as §3
# Chain of Lysine-specific demethylase 5B (Homo sapiens) (Q9UGL1 whole entry, looked up): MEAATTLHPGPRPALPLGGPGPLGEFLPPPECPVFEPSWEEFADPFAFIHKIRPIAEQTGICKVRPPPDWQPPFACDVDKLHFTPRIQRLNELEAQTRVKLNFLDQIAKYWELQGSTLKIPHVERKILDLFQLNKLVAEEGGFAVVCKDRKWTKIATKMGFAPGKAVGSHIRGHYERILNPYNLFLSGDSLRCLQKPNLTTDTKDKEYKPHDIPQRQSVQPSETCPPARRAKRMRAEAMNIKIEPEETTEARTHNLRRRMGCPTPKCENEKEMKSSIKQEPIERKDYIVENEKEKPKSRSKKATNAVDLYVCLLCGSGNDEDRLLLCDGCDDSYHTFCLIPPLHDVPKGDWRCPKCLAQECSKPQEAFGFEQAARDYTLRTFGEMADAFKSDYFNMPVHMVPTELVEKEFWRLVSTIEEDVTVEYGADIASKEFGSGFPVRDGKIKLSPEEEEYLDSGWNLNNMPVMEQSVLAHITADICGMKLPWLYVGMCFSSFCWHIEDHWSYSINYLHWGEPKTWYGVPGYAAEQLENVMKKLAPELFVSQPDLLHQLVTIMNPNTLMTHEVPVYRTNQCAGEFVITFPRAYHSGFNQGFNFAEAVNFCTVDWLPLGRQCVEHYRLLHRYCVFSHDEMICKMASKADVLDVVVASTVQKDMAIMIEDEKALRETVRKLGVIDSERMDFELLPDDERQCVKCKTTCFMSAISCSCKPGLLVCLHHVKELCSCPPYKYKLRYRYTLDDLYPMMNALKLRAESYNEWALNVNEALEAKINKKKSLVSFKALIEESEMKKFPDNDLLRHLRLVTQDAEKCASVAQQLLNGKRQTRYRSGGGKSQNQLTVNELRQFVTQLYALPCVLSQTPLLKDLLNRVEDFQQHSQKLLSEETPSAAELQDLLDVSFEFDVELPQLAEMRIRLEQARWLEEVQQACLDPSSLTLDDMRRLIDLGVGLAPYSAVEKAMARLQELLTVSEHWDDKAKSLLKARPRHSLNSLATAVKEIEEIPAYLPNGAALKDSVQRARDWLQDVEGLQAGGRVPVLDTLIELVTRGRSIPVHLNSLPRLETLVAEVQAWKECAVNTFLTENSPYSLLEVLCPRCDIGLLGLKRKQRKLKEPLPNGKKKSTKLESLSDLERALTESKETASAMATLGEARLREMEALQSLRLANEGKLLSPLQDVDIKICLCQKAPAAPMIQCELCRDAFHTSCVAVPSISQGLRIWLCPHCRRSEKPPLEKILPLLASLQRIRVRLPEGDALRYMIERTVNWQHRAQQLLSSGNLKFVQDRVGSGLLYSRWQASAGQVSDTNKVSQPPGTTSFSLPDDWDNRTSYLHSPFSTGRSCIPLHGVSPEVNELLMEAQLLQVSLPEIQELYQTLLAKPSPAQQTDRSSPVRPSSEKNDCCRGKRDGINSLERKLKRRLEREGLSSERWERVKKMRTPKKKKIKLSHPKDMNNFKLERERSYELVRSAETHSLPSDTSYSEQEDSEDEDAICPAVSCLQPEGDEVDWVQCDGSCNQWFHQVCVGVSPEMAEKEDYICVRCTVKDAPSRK
structure (smiles),measurement,setting,value
Oc1ccc([C@H]2CNCc3c2ccc(O)c3O)cc1O,outcome,[1],inactive
same,Potency,[2],inactive
same,outcome,[3],inactive
same,outcome,[4],inactive
Cc1c(Cl)c(=O)oc2cc(OP(=O)(OCCCl)OCCCl)ccc12,Potency,[5],14.4 µM (active)
CNC(C)Cc1ccc2c(c1)OCO2 (stereo not drawn),Potency,[5],inactive
CN1C(=O)[C@@H](NC(=O)c2cc3ccccc3[nH]2)N=C(c2ccccc2)c2ccccc21,Potency,[5],inactive
O=C(CCl)c1ccc(Cl)cc1Cl,Potency,[5],inactive
CC(C)=CCN1CC[C@@]2(C)c3cc(O)ccc3C[C@@H]1[C@@H]2C,Potency,[5],inactive
same,outcome,[3],inactive
same,outcome,[4],inactive
C#C[C@]1(O)C=C[C@H]2[C@@H]3CCC4=CC(=O)CC[C@@H]4[C@H]3CC[C@@]21CC,Potency,[5],inactive
CC[C@H]1C[C@H]2[C@@H]3CCC4=CC(=O)CC[C@@H]4[C@H]3CC[C@]2(C)[C@H]1O,Potency,[5],inactive
same,outcome,[6],inactive
same,outcome,[7],inactive
Cc1nnc2n1-c1sc(CCc3ccc(CC(C)C)cc3)cc1C(c1ccccc1Cl)=NC2C (stereo not drawn),Potency,[8],44.1 µM (active)
same,outcome,[6],inactive
same,Potency,[2],44.1 µM (active)
same,outcome,[9],inactive
COP(=S)(OC)Oc1ccc(S(N)(=O)=O)cc1,Potency,[5],inactive
CCOC(=O)NC(C)(C)Cc1ccc(Cl)cc1,Potency,[5],inactive
same,outcome,[6],inactive
same,outcome,[7],inactive
CCCC[N+]1(C)[C@@H]2CC(OC(=O)[C@H](CO)c3ccccc3)C[C@H]1[C@@H]1O[C@@H]12 (stereo partly drawn),Potency,[5],inactive
same,outcome,[6],inactive
same,outcome,[7],inactive
CN1C[C@@H](NS(=O)(=O)N(C)C)C[C@@H]2c3cccc4c3c(cn4C)C[C@H]21,Potency,[5],inactive
O=C(O)c1nn(Cc2ccc(Cl)cc2Cl)c2ccccc12,Potency,[5],inactive
same,outcome,[10],inactive
CN(C)CCc1c[nH]c2ccccc12,Potency,[5],inactive
same,outcome,[7],inactive
same,outcome,[11],inactive
same,outcome,[12],inactive
same,outcome,[13],inactive
same,outcome,[14],inactive
same,outcome,[15],inactive
same,outcome,[16],inactive
same,outcome,[17],inactive
same,outcome,[18],inactive
same,outcome,[19],inactive
same,outcome,[20],inactive
C[C@]12CC[C@H](O)CC1=CC[C@@H]1[C@@H]2CC[C@]2(C)C(=O)CC[C@@H]12,Potency,[5],inactive
same,outcome,[6],inactive
same,outcome,[7],inactive
O=C(O)CCCCCCNC1c2ccccc2CCc2ccccc21,Potency,[5],inactive
same,outcome,[6],inactive
same,outcome,[7],inactive
CCN(CC)Cc1nccn1-c1ccc([N+](=O)[O-])cc1C(=O)c1ccccc1Cl,Potency,[5],inactive
NC1(c2ccccc2)CCCCC1,Potency,[5],inactive
CCOC(=O)c1ncn2c1CN(C)C(=O)c1c(I)cccc1-2,Potency,[5],inactive
same,outcome,[6],inactive
same,outcome,[7],inactive
Cc1ccc(N=CN(C)C=Nc2ccc(C)cc2C)c(C)c1,Potency,[5],inactive
CCOP(=S)(OCC)O/N=C(\C#N)c1ccccc1,Potency,[5],inactive
O=C(N[C@H]1N=C(c2ccccc2F)c2cccc3c2N(CC3)C1=O)c1cc2ccccc2[nH]1,Potency,[5],inactive
same,outcome,[6],inactive
same,outcome,[7],inactive
NC(=O)CN1CCCC1=O,Potency,[5],inactive
same,outcome,[10],inactive
Cc1ccc([N+](=O)[O-])[c]2c1[O][Hg]2,Potency,[5],inactive
CCOC(=O)c1cncn1C(C)c1ccccc1 (stereo not drawn),Potency,[5],inactive
same,outcome,[6],inactive
same,outcome,[7],inactive
CCCCC1C(=O)NC(=O)N(C2CCCCC2)C1=O (stereo not drawn),Potency,[5],inactive
same,outcome,[7],inactive
COc1cc(C[C@@H](C)N)c(OC)cc1Br,Potency,[5],inactive
CN1C2CCC(C)(C)C1CC(OC(=O)C(O)(c1cccs1)c1cccs1)C2 (stereo not drawn),Potency,[5],inactive
Cc1ncc2n1-c1ccc(Cl)cc1C(c1ccccc1F)=NC2,Potency,[5],inactive
COc1ccc(C(=O)N2CCCC2=O)cc1,Potency,[5],inactive
same,outcome,[10],inactive
COP(=S)(OC)Oc1ccc(Sc2ccc(OP(=S)(OC)OC)cc2)cc1,Potency,[5],inactive
CC(Cc1ccc2c(c1)OCO2)NO (stereo not drawn),Potency,[5],inactive
COc1ccc2c(C(=O)c3ccc(Cl)cc3)c(C)n(CC(=O)O)c2c1,Potency,[5],inactive
same,outcome,[6],inactive
same,outcome,[7],inactive
CC(C)(O)C(Cl)(Cl)Cl,Potency,[5],inactive
COC(=O)C1=CCCN(C)C1,Potency,[5],inactive
same,outcome,[10],inactive
CCCOC(=O)Cc1ccc(OCC(=O)N(CC)CC)c(OC)c1,Potency,[5],inactive
same,outcome,[6],inactive
ClC1=C(Cl)C2(Cl)C(CBr)CC1(Cl)C2(Cl)Cl (stereo not drawn),Potency,[5],inactive
O=C(N[C@@H]1N=C(c2ccccc2F)c2cccc3c2N(CC3)C1=O)c1cc2ccccc2[nH]1,Potency,[5],inactive
same,outcome,[6],inactive

# Source: PubChem BioAssay (NCATS)
